Data from ChEMBL document CHEMBL1961873, “Compounds: GSK PKIS; Assays: Nanosyn kinase panel” (2012).

Assays:
[1] = target: Protein kinase C gamma type (Homo sapiens) (UniProt P05129); conditions: at 1 µM;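 note: each value is an averaged percent inhibition of the enzyme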
[2] = target: T1, Protein kinase C iota type (Homo sapiens) (UniProt P41743); conditions: at 0.1 µM
T1 sequence (whole entry): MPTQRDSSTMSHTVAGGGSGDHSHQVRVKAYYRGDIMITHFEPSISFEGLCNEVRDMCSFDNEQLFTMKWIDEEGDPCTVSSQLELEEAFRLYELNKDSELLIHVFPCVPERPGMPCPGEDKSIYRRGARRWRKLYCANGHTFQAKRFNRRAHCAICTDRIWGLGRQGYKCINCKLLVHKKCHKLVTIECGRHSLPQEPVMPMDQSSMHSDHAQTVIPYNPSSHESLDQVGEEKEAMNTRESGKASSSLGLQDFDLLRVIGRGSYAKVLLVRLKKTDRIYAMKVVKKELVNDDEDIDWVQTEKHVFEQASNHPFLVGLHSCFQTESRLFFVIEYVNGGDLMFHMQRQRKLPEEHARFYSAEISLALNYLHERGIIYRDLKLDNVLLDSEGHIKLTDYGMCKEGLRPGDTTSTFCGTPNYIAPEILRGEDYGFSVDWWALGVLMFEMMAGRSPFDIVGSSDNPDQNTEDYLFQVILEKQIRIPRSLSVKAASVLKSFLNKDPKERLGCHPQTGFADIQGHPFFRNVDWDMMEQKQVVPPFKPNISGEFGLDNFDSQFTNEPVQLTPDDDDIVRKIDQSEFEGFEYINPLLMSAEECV

[3] = target: T1, Protein kinase C iota type (Homo sapiens); conditions: at 1 µM
[4] = target: Protein kinase C theta type (Homo sapiens) (UniProt Q04759); conditions: at 0.1 µM
Sequence of Protein kinase C theta type (Homo sapiens) (Q04759 whole entry, looked up): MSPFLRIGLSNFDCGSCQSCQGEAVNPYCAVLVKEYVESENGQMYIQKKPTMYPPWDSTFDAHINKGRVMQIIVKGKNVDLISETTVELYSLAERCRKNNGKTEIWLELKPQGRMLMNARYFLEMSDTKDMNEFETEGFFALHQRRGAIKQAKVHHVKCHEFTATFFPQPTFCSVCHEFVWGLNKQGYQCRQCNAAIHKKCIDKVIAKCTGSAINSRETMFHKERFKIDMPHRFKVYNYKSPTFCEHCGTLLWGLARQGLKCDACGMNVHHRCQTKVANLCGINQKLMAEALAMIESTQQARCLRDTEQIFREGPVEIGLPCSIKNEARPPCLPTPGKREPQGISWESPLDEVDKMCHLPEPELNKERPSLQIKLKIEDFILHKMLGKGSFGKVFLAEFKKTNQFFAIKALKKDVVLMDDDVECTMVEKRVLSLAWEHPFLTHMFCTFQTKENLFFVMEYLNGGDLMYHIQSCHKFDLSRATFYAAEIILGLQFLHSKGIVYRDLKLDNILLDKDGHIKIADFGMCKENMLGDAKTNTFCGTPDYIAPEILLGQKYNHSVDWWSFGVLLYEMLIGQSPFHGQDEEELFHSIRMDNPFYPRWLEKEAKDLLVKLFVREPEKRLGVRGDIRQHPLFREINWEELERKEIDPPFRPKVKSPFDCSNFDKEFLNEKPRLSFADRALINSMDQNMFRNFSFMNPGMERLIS

[5] = target: Protein kinase C theta type (Homo sapiens) (UniProt Q04759); conditions: at 1 µM
[6] = target: Protein kinase C beta type (Homo sapiens) (UniProt P05771); conditions: at 0.1 µM
Sequence of Protein kinase C beta type (Homo sapiens) (P05771 2-671 limits assumed): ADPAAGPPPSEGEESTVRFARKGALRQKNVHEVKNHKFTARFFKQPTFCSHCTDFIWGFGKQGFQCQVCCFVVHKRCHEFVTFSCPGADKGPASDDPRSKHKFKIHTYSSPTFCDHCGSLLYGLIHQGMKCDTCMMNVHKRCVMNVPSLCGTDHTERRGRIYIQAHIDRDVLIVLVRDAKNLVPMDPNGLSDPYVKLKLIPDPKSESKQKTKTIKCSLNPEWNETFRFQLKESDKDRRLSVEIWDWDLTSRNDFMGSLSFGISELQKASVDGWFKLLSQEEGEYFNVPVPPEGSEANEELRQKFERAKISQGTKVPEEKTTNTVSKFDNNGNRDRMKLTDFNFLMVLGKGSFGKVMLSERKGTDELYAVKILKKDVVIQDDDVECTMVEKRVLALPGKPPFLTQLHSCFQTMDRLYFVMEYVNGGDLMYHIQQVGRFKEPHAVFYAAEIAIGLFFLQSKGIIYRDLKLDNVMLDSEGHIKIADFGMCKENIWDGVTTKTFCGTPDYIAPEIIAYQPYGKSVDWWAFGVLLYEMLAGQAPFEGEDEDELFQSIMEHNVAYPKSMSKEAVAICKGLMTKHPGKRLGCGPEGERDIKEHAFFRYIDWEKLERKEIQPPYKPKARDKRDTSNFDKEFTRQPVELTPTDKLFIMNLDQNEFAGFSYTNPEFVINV

[7] = target: Protein kinase C beta type (Homo sapiens) (UniProt P05771); conditions: at 1 µM
[8] = target: T2, Serine/threonine-protein kinase D1 (Homo sapiens) (UniProt Q15139); conditions: at 0.1 µM
T2 sequence (whole entry): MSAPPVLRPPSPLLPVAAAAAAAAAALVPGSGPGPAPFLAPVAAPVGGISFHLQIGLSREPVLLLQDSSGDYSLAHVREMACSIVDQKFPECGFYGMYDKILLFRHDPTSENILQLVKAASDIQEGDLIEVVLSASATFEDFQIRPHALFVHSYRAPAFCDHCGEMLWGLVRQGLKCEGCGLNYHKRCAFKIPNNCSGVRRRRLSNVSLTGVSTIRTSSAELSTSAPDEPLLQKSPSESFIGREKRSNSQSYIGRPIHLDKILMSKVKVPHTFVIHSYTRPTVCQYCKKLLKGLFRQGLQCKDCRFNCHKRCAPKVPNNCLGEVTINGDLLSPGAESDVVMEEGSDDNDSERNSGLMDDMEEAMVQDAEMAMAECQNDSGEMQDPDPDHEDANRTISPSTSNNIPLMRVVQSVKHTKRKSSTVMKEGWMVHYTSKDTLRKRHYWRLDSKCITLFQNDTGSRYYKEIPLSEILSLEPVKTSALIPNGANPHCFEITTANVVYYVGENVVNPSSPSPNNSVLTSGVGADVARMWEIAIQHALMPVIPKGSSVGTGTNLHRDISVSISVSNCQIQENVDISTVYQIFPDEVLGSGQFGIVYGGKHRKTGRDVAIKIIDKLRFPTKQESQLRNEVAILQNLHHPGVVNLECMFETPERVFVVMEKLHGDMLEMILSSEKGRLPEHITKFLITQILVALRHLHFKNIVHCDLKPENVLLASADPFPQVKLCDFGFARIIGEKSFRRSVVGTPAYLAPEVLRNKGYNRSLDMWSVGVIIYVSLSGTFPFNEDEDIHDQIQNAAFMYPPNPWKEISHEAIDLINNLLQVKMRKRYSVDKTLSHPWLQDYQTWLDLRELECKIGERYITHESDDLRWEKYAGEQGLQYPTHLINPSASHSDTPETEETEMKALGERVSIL

[9] = target: T2, Serine/threonine-protein kinase D1 (Homo sapiens); conditions: at 1 µM
[10] = target: T3, Serine/threonine-protein kinase D2 (Homo sapiens) (UniProt Q9BZL6); conditions: at 0.1 µM
T3 sequence (whole entry): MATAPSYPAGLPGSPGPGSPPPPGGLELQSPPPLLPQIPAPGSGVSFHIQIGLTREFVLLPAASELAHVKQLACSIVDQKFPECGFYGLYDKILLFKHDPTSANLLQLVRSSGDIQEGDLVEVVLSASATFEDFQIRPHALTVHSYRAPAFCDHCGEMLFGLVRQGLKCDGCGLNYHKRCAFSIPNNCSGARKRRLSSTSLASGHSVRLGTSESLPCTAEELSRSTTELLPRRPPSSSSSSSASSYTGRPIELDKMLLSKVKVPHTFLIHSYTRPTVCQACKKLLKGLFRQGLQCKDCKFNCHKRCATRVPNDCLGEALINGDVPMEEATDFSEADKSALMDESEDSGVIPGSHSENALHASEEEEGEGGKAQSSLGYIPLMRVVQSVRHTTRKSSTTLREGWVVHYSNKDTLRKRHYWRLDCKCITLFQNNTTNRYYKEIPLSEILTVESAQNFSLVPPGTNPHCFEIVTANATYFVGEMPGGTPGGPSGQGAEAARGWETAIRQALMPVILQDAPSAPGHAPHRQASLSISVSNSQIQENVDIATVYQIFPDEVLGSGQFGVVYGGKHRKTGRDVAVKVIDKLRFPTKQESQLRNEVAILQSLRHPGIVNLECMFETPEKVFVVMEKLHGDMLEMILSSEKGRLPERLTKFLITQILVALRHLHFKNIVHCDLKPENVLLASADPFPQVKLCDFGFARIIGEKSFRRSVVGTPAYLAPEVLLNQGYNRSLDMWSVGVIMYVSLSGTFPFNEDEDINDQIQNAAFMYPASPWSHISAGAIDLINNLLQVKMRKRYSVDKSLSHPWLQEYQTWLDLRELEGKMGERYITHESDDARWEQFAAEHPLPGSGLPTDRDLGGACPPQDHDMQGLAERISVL

[11] = target: T3, Serine/threonine-protein kinase D2 (Homo sapiens); conditions: at 1 µM
[12] = target: T4, Serine/threonine-protein kinase D3 (Homo sapiens) (UniProt O94806); conditions: at 0.1 µM
T4 sequence (whole entry): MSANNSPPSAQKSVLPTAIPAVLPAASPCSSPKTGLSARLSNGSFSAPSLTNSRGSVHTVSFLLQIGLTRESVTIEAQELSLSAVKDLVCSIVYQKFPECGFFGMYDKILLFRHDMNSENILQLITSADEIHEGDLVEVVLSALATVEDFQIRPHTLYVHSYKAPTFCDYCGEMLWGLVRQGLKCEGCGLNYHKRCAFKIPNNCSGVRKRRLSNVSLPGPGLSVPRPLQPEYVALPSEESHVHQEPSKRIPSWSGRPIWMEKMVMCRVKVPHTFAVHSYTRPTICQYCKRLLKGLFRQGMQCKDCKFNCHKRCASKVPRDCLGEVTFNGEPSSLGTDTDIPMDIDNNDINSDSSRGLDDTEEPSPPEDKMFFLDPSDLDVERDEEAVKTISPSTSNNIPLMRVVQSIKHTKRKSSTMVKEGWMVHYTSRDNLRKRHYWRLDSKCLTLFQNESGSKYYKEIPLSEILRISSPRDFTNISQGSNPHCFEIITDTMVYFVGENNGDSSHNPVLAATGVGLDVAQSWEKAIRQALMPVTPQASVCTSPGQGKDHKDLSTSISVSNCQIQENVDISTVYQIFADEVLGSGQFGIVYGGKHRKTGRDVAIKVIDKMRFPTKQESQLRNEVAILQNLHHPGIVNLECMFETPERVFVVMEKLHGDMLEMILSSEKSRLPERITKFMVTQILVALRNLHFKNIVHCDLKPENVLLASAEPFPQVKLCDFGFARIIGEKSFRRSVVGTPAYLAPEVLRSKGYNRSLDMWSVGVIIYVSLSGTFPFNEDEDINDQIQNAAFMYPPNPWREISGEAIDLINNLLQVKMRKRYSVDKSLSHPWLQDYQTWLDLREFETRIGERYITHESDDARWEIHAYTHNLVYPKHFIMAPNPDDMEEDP

[13] = target: T4, Serine/threonine-protein kinase D3 (Homo sapiens); conditions: at 1 µM
[14] = target: T5, cGMP-dependent protein kinase 1 (Homo sapiens) (UniProt Q13976); conditions: at 0.1 µM
T5 sequence (whole entry): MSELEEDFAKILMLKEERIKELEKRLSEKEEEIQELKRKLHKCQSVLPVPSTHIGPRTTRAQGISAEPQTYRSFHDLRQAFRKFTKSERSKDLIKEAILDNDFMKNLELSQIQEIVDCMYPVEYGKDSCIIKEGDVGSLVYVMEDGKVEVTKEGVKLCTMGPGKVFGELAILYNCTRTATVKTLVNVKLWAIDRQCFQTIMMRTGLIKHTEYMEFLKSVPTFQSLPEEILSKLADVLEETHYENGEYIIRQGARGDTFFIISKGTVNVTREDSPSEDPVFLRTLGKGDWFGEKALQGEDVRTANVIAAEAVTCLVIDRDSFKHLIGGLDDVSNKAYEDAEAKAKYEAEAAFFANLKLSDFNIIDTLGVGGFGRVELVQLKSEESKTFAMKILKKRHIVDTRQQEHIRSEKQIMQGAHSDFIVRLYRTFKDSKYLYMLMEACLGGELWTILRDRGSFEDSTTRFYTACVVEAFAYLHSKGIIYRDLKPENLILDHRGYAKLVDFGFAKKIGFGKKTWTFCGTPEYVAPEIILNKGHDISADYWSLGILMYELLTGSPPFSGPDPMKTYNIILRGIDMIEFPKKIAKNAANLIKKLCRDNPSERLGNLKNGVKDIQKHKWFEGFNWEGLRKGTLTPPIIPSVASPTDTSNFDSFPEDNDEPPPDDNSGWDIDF

[15] = target: T5, cGMP-dependent protein kinase 1 (Homo sapiens); conditions: at 1 µM
[16] = target: T6, cGMP-dependent protein kinase 2 (Homo sapiens) (UniProt Q13237); conditions: at 0.1 µM
T6 sequence (whole entry): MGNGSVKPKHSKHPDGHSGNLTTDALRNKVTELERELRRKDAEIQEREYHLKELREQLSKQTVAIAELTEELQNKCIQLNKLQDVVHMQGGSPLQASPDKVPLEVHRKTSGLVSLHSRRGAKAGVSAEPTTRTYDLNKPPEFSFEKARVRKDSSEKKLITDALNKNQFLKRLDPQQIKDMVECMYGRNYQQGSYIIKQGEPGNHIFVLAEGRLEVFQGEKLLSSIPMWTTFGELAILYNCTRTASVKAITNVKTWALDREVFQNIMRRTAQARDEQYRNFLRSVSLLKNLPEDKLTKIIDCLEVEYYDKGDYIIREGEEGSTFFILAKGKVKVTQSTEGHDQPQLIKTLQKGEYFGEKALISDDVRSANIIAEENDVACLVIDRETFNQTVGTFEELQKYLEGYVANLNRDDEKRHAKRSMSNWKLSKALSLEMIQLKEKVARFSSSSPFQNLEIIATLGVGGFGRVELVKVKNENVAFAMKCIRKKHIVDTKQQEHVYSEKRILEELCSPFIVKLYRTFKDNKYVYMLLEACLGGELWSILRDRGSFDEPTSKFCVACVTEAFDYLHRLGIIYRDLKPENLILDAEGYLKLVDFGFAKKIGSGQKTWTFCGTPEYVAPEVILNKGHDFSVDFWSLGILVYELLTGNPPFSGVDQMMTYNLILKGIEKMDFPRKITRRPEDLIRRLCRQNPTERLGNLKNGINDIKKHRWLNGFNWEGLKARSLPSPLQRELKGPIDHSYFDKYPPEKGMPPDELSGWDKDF

[17] = target: T6, cGMP-dependent protein kinase 2 (Homo sapiens); conditions: at 1 µM
[18] = target: T7, cAMP-dependent protein kinase catalytic subunit PRKX (Homo sapiens) (UniProt P51817); conditions: at 0.1 µM
T7 sequence (whole entry): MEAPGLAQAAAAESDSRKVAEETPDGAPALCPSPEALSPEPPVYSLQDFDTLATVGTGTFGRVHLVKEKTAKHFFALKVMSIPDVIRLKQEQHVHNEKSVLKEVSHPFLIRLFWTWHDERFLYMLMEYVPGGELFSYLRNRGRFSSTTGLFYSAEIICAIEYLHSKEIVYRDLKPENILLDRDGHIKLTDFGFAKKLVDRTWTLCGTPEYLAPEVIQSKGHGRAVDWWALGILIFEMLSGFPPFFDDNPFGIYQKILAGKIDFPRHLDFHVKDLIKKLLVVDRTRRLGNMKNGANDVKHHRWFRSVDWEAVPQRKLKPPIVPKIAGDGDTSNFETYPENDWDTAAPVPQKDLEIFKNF

[19] = target: T7, cAMP-dependent protein kinase catalytic subunit PRKX (Homo sapiens); conditions: at 1 µM
[20] = target: Rho-associated protein kinase 1 (Homo sapiens) (UniProt Q13464); conditions: at 0.1 µM;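 note: values are mean percent inhibition of ROCK1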
Sequence of Rho-associated protein kinase 1 (Homo sapiens) (Q13464 2-1354 limits assumed): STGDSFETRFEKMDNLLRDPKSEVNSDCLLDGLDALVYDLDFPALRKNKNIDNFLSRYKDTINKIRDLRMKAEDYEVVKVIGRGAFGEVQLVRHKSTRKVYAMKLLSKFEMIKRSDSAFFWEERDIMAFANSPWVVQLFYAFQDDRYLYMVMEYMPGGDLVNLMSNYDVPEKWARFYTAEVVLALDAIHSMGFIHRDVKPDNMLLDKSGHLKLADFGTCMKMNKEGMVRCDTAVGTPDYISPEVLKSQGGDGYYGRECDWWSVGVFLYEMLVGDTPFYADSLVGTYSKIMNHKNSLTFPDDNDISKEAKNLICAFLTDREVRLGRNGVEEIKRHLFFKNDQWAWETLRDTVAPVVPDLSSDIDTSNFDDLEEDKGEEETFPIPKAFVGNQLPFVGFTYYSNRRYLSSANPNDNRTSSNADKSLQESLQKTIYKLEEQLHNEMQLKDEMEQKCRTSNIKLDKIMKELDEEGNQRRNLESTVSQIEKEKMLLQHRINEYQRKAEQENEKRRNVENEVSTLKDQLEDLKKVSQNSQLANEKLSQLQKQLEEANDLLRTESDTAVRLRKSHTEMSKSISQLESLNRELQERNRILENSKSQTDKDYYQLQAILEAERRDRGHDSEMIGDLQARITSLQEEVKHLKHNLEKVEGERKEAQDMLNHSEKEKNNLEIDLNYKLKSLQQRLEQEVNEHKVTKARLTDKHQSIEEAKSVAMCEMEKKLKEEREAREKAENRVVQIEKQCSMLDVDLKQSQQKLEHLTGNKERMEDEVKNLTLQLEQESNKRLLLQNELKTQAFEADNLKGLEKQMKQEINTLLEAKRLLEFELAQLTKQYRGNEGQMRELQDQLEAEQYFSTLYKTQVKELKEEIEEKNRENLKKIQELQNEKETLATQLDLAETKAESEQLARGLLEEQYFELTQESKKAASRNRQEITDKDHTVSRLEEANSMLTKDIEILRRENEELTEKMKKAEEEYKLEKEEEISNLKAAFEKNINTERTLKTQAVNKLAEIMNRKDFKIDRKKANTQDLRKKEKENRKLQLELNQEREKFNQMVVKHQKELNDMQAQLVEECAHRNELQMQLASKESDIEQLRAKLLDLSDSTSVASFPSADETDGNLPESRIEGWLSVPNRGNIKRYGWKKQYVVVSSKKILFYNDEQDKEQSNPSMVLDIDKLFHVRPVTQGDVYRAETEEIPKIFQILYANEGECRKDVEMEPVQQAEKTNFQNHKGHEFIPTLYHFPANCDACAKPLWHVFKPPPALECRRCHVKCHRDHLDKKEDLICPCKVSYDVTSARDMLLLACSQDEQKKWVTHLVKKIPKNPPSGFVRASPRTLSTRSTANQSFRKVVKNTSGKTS

| SMILES | inhibition [1] [%] | inhibition [2] [%] | inhibition [3] [%] | inhibition [4] [%] | inhibition [5] [%] | inhibition [6] [%] | inhibition [7] [%] | inhibition [8] [%] | inhibition [9] [%] | inhibition [10] [%] | inhibition [11] [%] | inhibition [12] [%] | inhibition [13] [%] | inhibition [14] [%] | inhibition [15] [%] | inhibition [16] [%] | inhibition [17] [%] | inhibition [18] [%] | inhibition [19] [%] | inhibition [20] [%] |
| --- | --- | --- | --- | --- | --- | --- | --- | --- | --- | --- | --- | --- | --- | --- | --- | --- | --- | --- | --- | --- |
| CCOc1nccc2c1nc(-c1nonc1N)n2CC | 0.08 | 3.07 | 0.84 | 2.98 | 6.45 | 3.06 | 5.23 | 3.37 | 1.82 | 1.9 | 1.39 | 3.3 | 2.21 | 4.09 | 5.91 | 8.5 | 43.1 | 3.1 | 2.76 | 2.91 |
| Nc1ccc(C#Cc2cncnc2Nc2ccc(OCc3cccc(F)c3)c(Cl)c2)cc1 | 1.26 | 1.82 | 1.53 | 1.3 | 1.13 | 0.84 | 0.6 | 4.09 | 3.44 | 3.76 | 2.21 | 2.59 | 2.64 | 3.04 | 1.31 | 2.28 | 0.99 | 1.33 | 1.72 | 0.74 |
| OCc1ccc(-c2nc(-c3ccccn3)c(-c3ccc4c(c3)OCO4)[nH]2)cc1 | 1.5 | 2.1 | 3.65 | 2.3 | 0.86 | 0.63 | 0.97 | 4.39 | 8.27 | 4.75 | 9.51 | 5.74 | 8.28 | 1.9 | 2.98 | 2.69 | 3.26 | 1.55 | 0.61 | 1.43 |
| Cc1ccc2c(-c3ccnc(Nc4ccc5c(c4)OCCO5)n3)c(-c3ccc(C(F)(F)F)cc3)nn2n1 | 3.76 | 0.29 | 1.15 | 1.61 | 2.73 | 0.24 | 2.06 | 1.11 | 3.32 | 2.13 | 2.37 | 1.2 | 2.26 | 3.03 | 3.63 | 2.95 | 2.42 | 6.47 | 6.18 | 0.76 |
